A selection: hits, their analogues and other compounds. The true share with any hit is near 27%.
EphB4 antag: EphB4-ephrin-B2 interaction antagonism; P54760; inhibition, % at 7 µM; 0.15% of 97,000 active; EphB4 LBD / TNYL-RAW-Alexa532 peptide, fluorescence polarization; AID 720;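 active = inhibition above the screen-wide mean inhibition plus 3 SD, cut at about 15% in these data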
CYP2C19 activ: activators of human cytochrome P450 2C19; P33261; recombinant CYP2C19, luciferin-H EGE luminescence; stronger effect = higher value; 0 = fully inhibited enzyme, 1 = untreated enzyme; activation factor at 5 µM; 96,000 tested, under 10 active;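 active = activation factor of at least 2 at 5 µM in the primary screen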
Target sequence (P33261 whole entry, looked up): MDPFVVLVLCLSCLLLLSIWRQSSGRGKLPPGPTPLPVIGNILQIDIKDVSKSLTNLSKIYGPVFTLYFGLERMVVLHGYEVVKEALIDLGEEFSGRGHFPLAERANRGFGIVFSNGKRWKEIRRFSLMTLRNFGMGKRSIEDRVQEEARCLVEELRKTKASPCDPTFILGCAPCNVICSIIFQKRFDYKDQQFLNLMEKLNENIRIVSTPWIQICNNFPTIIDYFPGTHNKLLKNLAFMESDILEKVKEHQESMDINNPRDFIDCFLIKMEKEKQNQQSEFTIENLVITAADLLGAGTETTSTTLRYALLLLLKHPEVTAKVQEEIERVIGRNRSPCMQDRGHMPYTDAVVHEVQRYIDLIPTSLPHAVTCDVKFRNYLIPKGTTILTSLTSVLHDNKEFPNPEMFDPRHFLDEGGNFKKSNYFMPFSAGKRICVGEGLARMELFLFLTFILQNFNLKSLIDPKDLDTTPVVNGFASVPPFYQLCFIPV
CYP2C19 inh: blocks human cytochrome P450 2C19 | inhibition, % at 5 µM | AID 778 | CYP2C19 Supersomes, luciferin-H EGE luminescence, 30 min | 21% of 96,000 active | P33261;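 active = CYP2C19 inhibition above a set limit at 5 µM in the primary screen, cut at about 50% in these data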
CYP2C9 inhib: blocks human cytochrome P450 2C9; CYP2C9 Supersomes, luciferin-H conversion, luminescence; inhibition, % at 5 µM; 20% of 96,000 active;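 active = blocking of liver enzyme CYP2C9 beyond about 50% at 5 µM, limit read from the data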
CYP2C9 act: CYP2C9 (human) activation; P11712; recombinant CYP2C9, luciferin-H conversion, luminescence; stronger effect = higher value; factor 1 = untreated enzyme, 0 = blocked; activation factor at 5 µM; 1.4% of 96,000 active; AID 1024;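 active = activation factor of 2 or more for CYP2C9 at a 5 µM dose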
Numbers stand for hits; . = inactive; / = not tested or not shown.

SMILES	EphB4 antag	CYP2C19 activ	CYP2C19 inh	CYP2C9 inhib	CYP2C9 act
CCNC(=O)CCCOc1ccc(Cl)cc1Cl	.	.	83	.	.
O=C(OCCN1CCOCC1)C(c1ccccc1)c1ccccc1	/	.	70	56	.
CCC1=Nc2cc(C(=O)NCCCOC)ccc2Sc2ccccc21	.	.	54	.	.
O=C(NCC1CCCO1)c1ccc2c(=O)n(Cc3ccco3)c(SCC(=O)N3CCCC3)nc2c1 (stereo unspecified)	.	.	.	.	.
COc1cc(C2C3=C(CCCC3=O)Nc3[nH]n(-c4ccccc4)c(=O)c32)ccc1O (stereo unspecified)	.	.	.	.	.
Cc1nn(-c2ccccc2)c(C)c1C(=O)OCC(=O)Nc1ccc2c(c1)OCO2	.	.	95	89	.
Cc1cccc2cc(CN(Cc3nnnn3C3CCCC3)C3CCCCC3)c(=O)[nH]c12	.	/	/	/	/
COc1ccccc1N1CCN(C(=O)CSc2nnc(NC(=O)c3ccco3)s2)CC1	.	.	.	.	.
Cc1ccc2c(COC(=O)c3cnc(C)cn3)cc(=O)oc2c1	/	.	.	.	.
CCOC(=O)N1CCC(NC2CCCCCCC2)CC1	.	.	58.0	.	.
CN(CP(=O)(O)CN(C)S(C)(=O)=O)S(C)(=O)=O	.	.	.	.	.
CC(CCc1ccccc1)NC(=O)CSc1nnnn1C (stereo unspecified)	.	.	.	.	.
CC1=CC2(O)OCCN(CCO)C2=CC1=O (stereo unspecified)	.	/	/	/	/
Cc1ccc(C)c(NC(=S)NC(NC(=O)Cc2ccccc2)C(Cl)(Cl)Cl)c1 (stereo unspecified)	.	.	50.2	.	.
COc1ccccc1-c1noc(CCC(=O)Nc2cc(C(F)(F)F)ccc2Cl)n1	.	.	68.2	.	.
Cn1c(SCC(=O)OC2CCCCC2)nnc1-c1ccco1	.	/	/	/	/
CSc1ccc(S(=O)(=O)Nc2c(C)cccc2C)cc1	.	.	.	.	.
Cc1c(=O)n(OCc2ccccc2)c2ccccc2[n+]1[O-]	.	.	68.6	.	.
O=c1[nH]ncc2c3ccccc3n(Cc3ccc(F)cc3)c12	.	.	.	72	.
CCOc1cc(C2CC(=O)N3CN(C4CCCCC4)CSC3=C2C#N)ccc1O (stereo unspecified)	.	.	53	82	.
O=C(NC1CCCCCC1)C1CCCN1S(=O)(=O)c1cccc2cccnc12 (stereo unspecified)	.	.	75	.	.
COc1cccc(C(=O)/C=C/Nc2ccc(S(=O)(=O)Nc3cccc(C(C)=O)c3)cc2)c1	.	.	.	78	.
N#Cc1cn(CC(=O)O)c2ccccc12	.	.	.	.	.
O=C(O)CCSc1nnnn1-c1ccccc1	.	.	.	.	.
Cc1onc(-c2ccccc2Cl)c1C(=O)Oc1cc(N)n(S(=O)(=O)c2ccc(F)cc2)n1	.	.	.	.	.
SMILES	EphB4 antag	CYP2C19 activ	CYP2C19 inh	CYP2C9 inhib	CYP2C9 act
CCS(=O)(=O)Nc1cc(-c2nc3cccnc3s2)ccc1C	.	.	.	.	.
CC(C)(C)c1ccc(S(=O)(=O)CCc2ccccn2)cc1	.	.	68.2	.	.
COCc1c(C(N)=O)nnn1-c1nonc1N	.	.	.	.	.
CCCS(=O)(=O)N1CCc2cc(OC)c(OC)cc2C1	.	.	55	.	.
CC(C)CNC(=S)NNC(=O)c1ccc(OC(F)F)cc1	.	.	.	.	.
Cn1nnnc1SCC(=O)Nc1ccccc1Cc1ccccc1	.	.	55.4	57.8	.
COC(=O)CN1C(=O)C2(C(C#N)=C(N)Oc3n[nH]c(-c4cccs4)c32)c2ccccc21 (stereo unspecified)	.	.	.	.	.
COc1ccc(-n2nc(C(=O)N3CCN(Cc4ccc5c(c4)OCO5)CC3)c3ccccc3c2=O)cc1	/	.	.	74	.
O=C(c1cc(-c2ccncc2)nc2ccccc12)N1CCN(c2ccccn2)CC1	.	.	.	85.1	.
Cc1nc(CSc2nnc3scc(-c4ccccc4)n23)cs1	.	.	.	.	.
Cc1ccccc1N1C(=O)CC(N(O)c2ccccc2)C1=O (stereo unspecified)	.	.	74	.	.
COC(=O)CN1C(=O)C(O)(CC(=O)c2ccc(C)cc2)c2cc(Br)ccc21 (stereo unspecified)	/	.	.	.	.

Screening data (PubChem)
